This passage reports inhibition results from PubChem BioAssay AID463195 (Sanford-Burnham Center for Chemical Genomics, 2010).

Out of some 330,000 compounds screened, about 4,600 (1.4%) were called active. Many of the other results were omitted from the sample, so actives are more common in it than they were. A number with no mark means an inactive call.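 Rule for the calls: active = inhibition of 40% or more at the single tested concentration; inactive = the rest.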

This experiment in a line: wild-type TIM10 yeast growth inhibition – luminescence, uHTS, counter-screen for tim10-1 yeast inhibitor project, primary screen (AID 463195).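 Note: wild-type TIM10 isogenic control strain grown at permissive 25 °C; 0% = DMSO yeast wells and 100% = minimal medium wells without yeast.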 Particulars: S. cerevisiae TIM10 strain growth, BacTiter-Glo luminescence, 24 h; at 10 µM; hits give high values.
Broadly, the inhibition is the change of the read-out against control, counted positive when it falls. On to `O=C1/C(=C/c2cccs2)CCC1C1CCCC1` (configuration not stated), for which the inhibition was -11.5%.
Under `Cc1cccc(OCC(=O)Nc2ccc(NC(=O)c3ccco3)c(C)c2)c1` stands -8.94%; under `O=Cc1c(N2CCN(c3cccc(Cl)c3)CC2)nc2ccccn2c1=O`, 40.1% (active).
As to `Cc1ccc(C)c(NC2=NCC(=O)N2c2ccc3c(c2)OCCO3)c1`, the inhibition was 2.39%.
Under `Cc1ccc(C(=O)O/N=C(\N)c2ccccn2)cc1Cl` stands 28.2%; under `O=C(Nc1ccc(NC(=O)c2cccs2)cn1)c1ccco1`, 49.1% (active); under `CCCCn1nc(C(=O)Nc2ccc(S(=O)(=O)Nc3ncccn3)cc2)c2ccccc2c1=O`, 6.41%.
On to `C/C=N/NC(=O)CCCC(=O)N/N=C/C`, for which the inhibition is 19.2%.
Under `CN(C)C(=O)COC(=O)c1cccc(S(=O)(=O)N2CC3(C)CC2CC(C)(C)C3)c1` (configuration not stated) stands 5.89%; under `O=C1c2ccccc2S(=O)(=O)c2cc(N3CCN(c4ccccn4)CC3)ccc21`, -6.37%.
`C/C(CC1CC(C)(C)OC1=O)=N/Nc1nc(-c2ccccc2)cs1` (configuration not stated): the inhibition is 17.6%.
Under `COc1ccc(-c2cc3n(n2)CCc2nc4ccccc4n2-3)cc1` stands 17.5%; under `Cc1cc(-c2ccccc2)nc(N2CCC(C(=O)NC34CC5CC(CC(C5)C3)C4)CC2)n1`, 19.8%.
The result for `COc1ccccc1-n1ccnc(SCC(=O)NC2CCCCC2)c1=O` reads 15.4%; that for `N#CC1(C#N)C(C(=O)C23CC4CC(CC(C4)C2)C3)C12CCOCC2` (configuration not stated), 44.3% (active); that for `CC(=O)c1ccc(Oc2cc(C)nc(-n3nc(C)cc3C)n2)cc1`, 17.9%.
On to `Cc1ccoc1C(=O)Nc1cccc(Oc2ccccc2)c1`, for which the inhibition is 55.2% (active).
Consider `CN(C(=O)CSc1nnc(N)s1)c1c(N)n(Cc2ccccc2)c(=O)[nH]c1=O`, for which the inhibition is 10.2%.
As to `Fc1ccc(Cn2nnnc2C(c2cccs2)N2CCCCCC2)cc1` (configuration not stated), the inhibition was 23.6%.
Under `CO/N=C/c1cn(-c2ccc(Cl)cc2)nn1` stands 5.41%; under `COc1cc2c(cc1NC(=O)COC(=O)/C=C/c1ccccc1)oc1ccccc12`, -21.9%; under `Cc1c(C(=O)OC(C)C)sc(NC(=O)c2cccnc2)c1C#N`, 6.36%.
Under `O=C1c2ccccc2C(=O)c2c1cccc2N1CCN(Cc2ccccc2)CC1` stands 41.3% (active); under `CC(=O)N1C(C)c2ccccc2C(C)(C)CC12CCCCC2` (configuration not stated), 41.9% (active); under `C=CC1C(OC2OC(CO)C(O)C(O)C2O)OC=C(C(=O)OC)C1CC1CC(=O)CC(CC(=O)CCc2ccc(O)cc2)O1` (configuration not stated), -2.71%.
For the compound `Cc1cccc(OCc2nnc(SCc3nc4cc(C(F)(F)F)ccc4c(=O)[nH]3)o2)c1`, the inhibition is 23%.
As to `CSc1ccccc1NC(=O)c1cc(C2CC2)on1`, the inhibition is 7.03%.
As to `O=C(Nc1ccc(C(F)(F)F)cc1)c1cccc(-n2cnnn2)c1`, the inhibition is 93% (active).
The result for `CCOC(=O)[C@@H]1[C@H]2COc3ccc(Br)cc3[C@H]2N2C(=O)N(c3ccc(C)cc3)C(=O)[C@@]12C` reads 13.9%.
On to `O=C1C2C3C=CC(C4CC34)C2C(=O)N1c1nccs1` (configuration not stated), for which the inhibition is -2.66%.
For the compound `O=C(CN1CCN(c2nc(-c3ccccc3)cs2)CC1)NCc1ccc2c(c1)OCO2`, the inhibition is 18.3%.
As to `O=S(=O)(c1ccccc1)N(Cc1cccc(F)c1)c1ccccc1`, the inhibition was 3.1%.
Consider `Cc1cc(C)n(CC(O)CN(c2ccccc2)S(=O)(=O)c2ccc3ccccc3c2)n1` (configuration not stated), for which the inhibition was 48% (active).
`CC(=O)Nc1ccc(N2C(=O)C3C4C=CC(CC4)C3C2=O)cc1` (configuration not stated): the inhibition is 3.72%.
Under `O=C(CCN1CCc2ccccc2C(O)(c2ccccc2)C1)c1ccc2c(c1)OCCO2` (configuration not stated) stands 47.8% (active).
Under `O=C(O)C1C2CC2CN1C(=O)c1ccc(Cl)cc1Cl` (configuration not stated) stands -17.4%.
Under `CSc1ccc(C(=O)C2CCCN(C(=O)c3ccc(C)nc3)C2)cc1` (configuration not stated) stands -8.56%.
Regarding `CCN(CCCCOC(=O)c1ccc(OC)c(OC)c1)C(C)Cc1ccc(OC)cc1` (configuration not stated), the inhibition was -1.12%.
The result for `CC(C)(C)C(=O)c1cnc(Nc2ccccc2)s1` reads 45.4% (active); that for `CCCC1(C(=O)OCC)NC(c2ccc(N(C)C)cc2)C2C(=O)N(c3ccc4c(c3)OCCO4)C(=O)C21` (configuration not stated), 4.95%; that for `CCc1ccc(NC(=O)NC(C)c2ccc3c(c2)OCO3)cc1` (configuration not stated), 6.53%.
With `CN(C(=O)c1ccccn1)c1nnc(-c2ccccn2)s1`, the inhibition was 1.41%.
Turning to `Cc1ccc(SCC(=O)NNC(=O)c2ccc(S(C)(=O)=O)cc2)cc1`, the inhibition was 2.08%.
Regarding `COC(=O)c1ccc(CNC(=O)c2ccc(S(=O)(=O)N3CCCCCC3)cc2)cc1`, the inhibition was -4.47%.
As for `O=C(Nc1ccc(Cl)cc1)OCc1cc(-c2ccccc2)on1`, the inhibition was 6.71%.
In the case of `O=C(N/N=C/c1ccc(Cl)cc1)c1nc2ccc([N+](=O)[O-])cc2c(=O)[nH]1`, the inhibition was -0.404%.
As to `COCCn1c(CN2CCC(Cc3ccccc3)CC2)nc2c1c(=O)n(C)c(=O)n2C`, the inhibition is -0.058%.
The result for `Cc1ccc(-c2noc(CSc3nnc(-c4ccncc4)n3-c3ccc(F)cc3)n2)cc1` reads 46.2% (active); that for `O=C1Nc2ccc([N+](=O)[O-])cc2C1=Nc1cccc(CO)c1`, 8.6%.
For `CCOC(=O)c1cc2c(=O)[nH]c(C(Cl)(Cl)Cl)nc2o1`, the inhibition is 1.82%.
The result for `Cc1oc2c(c1C(=O)N1CCOCC1)C(=O)c1ccccc1C2=O` reads 46.1% (active); that for `O=C(O)c1cccc(NC(=S)N/N=C/c2c[nH]c3ccccc23)c1`, 11.4%.
For the compound `COc1ccc(N2C(=O)CC(Sc3n[nH]c(-c4ccc(C)cc4)n3)C2=O)cc1` (configuration not stated), the inhibition was 54% (active).
The result for `C[C@]12CC[C@H](O)CC1=CCC1C2CC[C@@]2(C)C1CC[C@@H]2NC(=O)CCC(=O)O` (some centres not stated) reads -2.58%.
Under `COc1cc2ccccc2cc1C(=O)N1CCOCC1` stands 5.86%; under `COc1ccc(CN2CCCC(C(=O)N3CCCCC3)C2)cc1` (configuration not stated), -13%; under `O=c1nc2s/c(=C\c3ccco3)c(=O)n2nc1Cc1ccccc1`, 63.3% (active).
`CCCc1[nH]nc2c1C(c1ccc(OC)c(Cn3nc(C)c(Br)c3C)c1)C(C#N)=C(N)O2` (configuration not stated): the inhibition is 3.67%.
Under `O=C(Cc1ccc(-n2c(=O)c3sccc3n(Cc3ccc(F)cc3)c2=O)cc1)NCc1ccco1` stands 8.88%.
The result for `COc1cc(/C=N/n2c(C)n[nH]c2=S)ccc1OCc1ccccc1` reads 8.61%.
Consider `CCOc1ccc(CN2CCN(Cc3c[nH]c4ccccc34)CC2)cc1`, for which the inhibition was -10.6%.
Under `Oc1cccc2ccc(/C=C/c3ccc(Br)s3)nc12` stands 15.2%; under `c1ccc(-c2nnc3n2NC(c2ccc4c(c2)OCO4)S3)cc1` (configuration not stated), 57.8% (active); under `COc1ccccc1CNC(=O)CCCNS(=O)(=O)c1cccc2nsnc12`, 0.215%.
Consider `Cn1c2ccccc2c2c(C(=O)N3CCN(c4ccc(F)cc4)CC3)cn(C3CCCC3)c(=O)c21`, for which the inhibition was 37.3%.
Consider `Cc1noc(C)c1NC(=O)Nc1cccc2c1O[C@H](CN(C)S(=O)(=O)c1c(C)noc1C)[C@@H](C)CN([C@H](C)CO)C2=O`, for which the inhibition was 9.51%.
For the compound `CCOc1ccccc1Oc1cn[nH]c1-c1ccc(OC)cc1O`, the inhibition was -79.8%.
The result for `O=C(Oc1c(-c2ccco2)oc2ccccc2c1=O)c1cccnc1` reads 63.5% (active); that for `Cc1ccc2nc(Nc3ncc4c(n3)CC(C)(C)CC4=O)nc(C)c2c1`, 5.07%.
For the compound `CN(c1ccc(O)cc1)c1nc(-c2cccnc2)cs1`, the inhibition was -2.92%.
Consider `Fc1ccccc1N=C1Nc2cccc3cccc1c23`, for which the inhibition is 5.3%.
Under `COc1ccc(NC(=S)NCCN2CCC(C)CC2)cc1` stands 4.83%; under `Oc1ccc(/C=N/N(Cc2ccccc2)c2ccccc2)cc1`, 46% (active); under `COc1ccccc1C1=Nc2cccc3cccc(c23)N1`, 8.32%.
`Cc1cc(C)cc(OCC(=O)O/N=C(\N)Cc2ccc([N+](=O)[O-])cc2)c1`: the inhibition is 18.5%.
Under `O=C(N/N=C/c1cccc(O)c1)c1cc2c(ccc3ccccc32)o1` stands 7.41%; under `N#C/C(=C(\O)C(F)(F)F)c1nnc2n1CCCCC2`, -10.3%; under `Cc1ccc(N(CC(=O)NCC2CCCO2)C(=O)CNS(=O)(=O)c2ccc(Cl)cc2)cc1` (configuration not stated), 11.1%.
For `O=C(COC(=O)Cc1ccc([N+](=O)[O-])cc1)NC1CCCCCC1`, the inhibition was 11.9%.
As to `Cc1ccc2c(N)c(C(=O)c3ccccc3)sc2n1`, the inhibition is 36.2%.
Under `CC(OC(=O)c1ccc(S(=O)(=O)N2CCOCC2)cc1)c1ccccc1` (configuration not stated) stands 10.1%.
On to `O=C(/C=C/Sc1ncn[nH]1)c1ccc(Cl)cc1`, for which the inhibition is 73.5% (active).
In the case of `Cc1ccc(N2C(=O)c3ccccc3C2(O)c2ncc[nH]2)cc1` (configuration not stated), the inhibition was 1.61%.
The result for `O=S(=O)(NC1CC1)c1ccc2c3c(cccc13)CC2` reads 18.4%; that for `Clc1cccc(-c2nc(NCC3CCCO3)c3ccccc3n2)c1` (configuration not stated), 26.8%.
As to `Oc1[nH]c2ccc(Br)cc2c1N=Nc1nn[nH]n1`, the inhibition is 6.35%.
For the compound `COc1ccc(NC(=O)ON=C2c3ccccc3-c3ccccc32)cc1`, the inhibition is 8.51%.
In the case of `Cc1cc(N)n2nc(-c3ccc(C(C)(C)C)cc3)cc2n1`, the inhibition was 45.3% (active).
The result for `CCOCCn1[nH]c2ccccc2c1=O` reads 2.98%.
Under `N/C(Cc1ccc([N+](=O)[O-])cc1)=N\OC(=O)C1CCCCC1` stands 56% (active); under `COc1ccc(OC)c(C(=O)c2ccc(C(=O)N3CCN(Cc4csc(C)n4)CC3)cc2)c1`, -9.33%.
Under `O=C(CSc1nncs1)NC1CCCc2ccccc21` (configuration not stated) stands -4.46%.
